# Data from PubChem BioAssay AID2113 (National Center for Advancing Translational Sciences (NCATS), 2009).
# “And” between values parts separate entries of the source, which are not always exact repeats. Identical values can stand only once. Inconclusive results are not listed. Entries that show only a call come without a potency. The source made the active and inactive calls. Calls follow the shape of the dose curve; as a rule, active = well fitted curve in either direction with a large enough effect; inconclusive = small, poorly fitted or top-dose-only effect; inactive = no such curve, though single readings can be large or run the other way.
# Biological target: Lysosomal alpha-glucosidase (Homo sapiens) (UniProt P10253)
# Test: Confirmation of Inhibitors and Activators of Human alpha-Glucosidase From Spleen Homogenate;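 as to potency: fluorescence of 4-methylumbelliferone released from a fluorogenic glucopyranoside substrate at pH 5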
# Conditions: alpha-glucosidase enzyme activity; series mostly up to 60.5 µM
# Outline: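 Fluorogenic assay using human spleen homogenate (1 ug) as enzyme source with 1 mM 4-methylumbelliferyl-alpha-D-glucopyranoside, pH 5.0 citrate buffer, 40 min at 37 C. 4-MU read (Ex 365/Em 440) after NaOH/glycine stop; AC50 from Hill fits.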
# Potency is read from the fitted curve at half-maximal effect.
row,Structure (SMILES),Potency
1,O=S(=O)(c1ccc2ccccc2c1)N1CCOCC1,inactive
2,CCCN1CNc2c(c(=O)[nH]c(=S)n2Cc2ccc(OC)c(OC)c2)C1,12.6 µM (active)
3,Nc1ccc(S(=O)(=O)N2CCOCC2)cc1,inactive
4,CC(=O)c1ccc(N2CCN(S(=O)(=O)c3ccc4c(c3)CCCC(=O)N4)CC2)cc1,inactive
5,CC(=O)c1ccc(N2CCN(S(=O)(=O)c3cc4c(cc3Cl)NC(=O)C4)CC2)cc1,1.83 µM [inhibitor] (active) and 5.17 µM [inhibitor] (active)
6,O=S(=O)(c1ccccc1)N1CCN(Cc2ccccc2)CC1,inactive
7,Clc1ccc(-c2ccnc(Oc3cc(Cl)ccc3Cl)n2)cc1,inactive
8,C=CCCCCCCCCCCCc1ccco1,inactive
9,O=C1Cc2cc(S(=O)(=O)N3CCN(c4ccc(O)cc4)CC3)ccc2N1,6.68 µM [inhibitor] (active)
10,COc1ccc(C(=O)NC2(C(F)(F)F)C(=O)Nc3c2c(=O)[nH]c(=O)n3CCc2ccc(OC)c(OC)c2)cc1 (stereo not drawn),inactive
11,COc1cc(=O)[nH]c(=O)n1CC(=O)c1ccccc1,inactive
12,CC(C)(C)OC(=O)NCCCC[C@H](NC(=O)c1nc[nH]c1C(=O)NCc1ccccc1)C(=O)OC(C)(C)C,inactive
13,CCSc1nc(=S)n(CC)c(C)c1C(C)=O,inactive
14,COc1ccc(OC)c(/C=C/C(=O)N(C)CC(=O)Nc2ccc(C)cc2)c1,inactive
15,COc1ccc(Cc2nnc(NC(=O)CSc3ccc(Cl)cc3)s2)cc1,inactive
16,N#Cc1cccc(S(=O)(=O)N2CCOCC2)c1,inactive
17,CC(=O)c1ccc(N2CCN(S(=O)(=O)c3ccc(N4CCCC4=O)cc3)CC2)cc1,inactive
18,Cc1cccc(-n2c(N)cc(=O)[nH]c2=S)c1,inactive
